PI5P4Ka inh: qHTS for Inhibitors of phosphatidylinositol 5-phosphate 4-kinase (PI5P4K); 330,000 compounds, 1.2% hits; max response, %; PI5P4Kalpha enzyme, ADP-Glo luminescence, 60 min; hits give low values; Phosphatidylinositol 5-phosphate 4-kinase type-2 alpha (Homo sapiens), P48426; active = max response of -50% or lower; inconclusive = between -30% and -50%; inactive = -30% or higher; also: value at the top dose of about 77 µM; % is scaled to controls: 0 for no effect and ±100 for the full control effect
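qHTS, 1536-well: enzyme/substrate mix, compound by pin tool, 5 microM ATP final; RT 60 min; ADP-Glo reagents 1 (45 min) then 2 (30 min); luminescence.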
PLK1 PBD inh: qHTS for Inhibitors of PLK1-PDB (polo-like kinase 1 - polo-box domain): Primary Screen | Plk1 PBD binding of FITC phosphopeptide, fluorescence polarization | Potency, µM, for inactives: max response, negative = inhibition, hits mostly inhibitors | 360,000 compounds, 2.8% hits; also: potency is read from the fitted curve at half-maximal effect; series mostly up to about 57 µM; % is scaled to controls: 0 for no effect and ±100 for the full control effect; nearly all actives have a fitted effect of over 65% in size
Target sequence (P53350 whole entry, looked up, the tested form may be a part): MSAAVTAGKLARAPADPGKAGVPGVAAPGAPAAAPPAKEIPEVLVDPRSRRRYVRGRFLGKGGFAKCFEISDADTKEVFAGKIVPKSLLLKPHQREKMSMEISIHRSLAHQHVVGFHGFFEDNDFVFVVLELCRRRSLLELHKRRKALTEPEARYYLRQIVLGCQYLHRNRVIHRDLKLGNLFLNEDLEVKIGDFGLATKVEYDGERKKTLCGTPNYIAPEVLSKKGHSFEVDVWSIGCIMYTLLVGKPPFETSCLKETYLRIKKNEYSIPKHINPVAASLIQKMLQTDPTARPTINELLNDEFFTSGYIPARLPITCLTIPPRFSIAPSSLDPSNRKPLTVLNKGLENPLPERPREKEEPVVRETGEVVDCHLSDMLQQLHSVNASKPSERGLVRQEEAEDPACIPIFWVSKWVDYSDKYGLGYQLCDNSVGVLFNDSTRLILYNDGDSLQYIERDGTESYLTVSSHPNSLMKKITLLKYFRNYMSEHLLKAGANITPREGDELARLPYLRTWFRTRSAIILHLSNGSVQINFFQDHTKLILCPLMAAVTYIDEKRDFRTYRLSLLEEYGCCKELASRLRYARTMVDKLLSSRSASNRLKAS
HP1b binding inh: HTS for Inhibitors of HP1-beta Chromodomain Interactions with Methylated Histone Tails; Potency, µM (doses to about 114 µM), for inactives: at the top dose activity change, negative = inhibition, hits mostly inhibitors; AlphaScreen HP1-beta / biotin-H3K9me3 peptide binding; Chromobox protein homolog 1 (Homo sapiens), P83916; 390,000 compounds, 0.56% hits; also: potency is read from the fitted curve at half-maximal effect; nearly all actives have a fitted effect of over 70% in size
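AlphaScreen: HP1-beta (50 nM) preformed 30 min with biotin-H3(1-18)K9me3 peptide (50 nM) in PBS pH 7.4, 0.01% Tween-20. Compound added for 30 min at RT, then streptavidin donor/nickel chelate acceptor beads (10 ug/mL) for 30 min.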
KAT2A inh: qHTS Assay for Inhibitors of GCN5L2; Histone acetyltransferase KAT2A (Homo sapiens), Q92830; GCN5L2 HAT assay, ThioGlo1 CoA-SH fluorescence; Potency, µM (highest dose often 58.9 µM), without a hit: top-dose activity change, negative = inhibition, usual class: inhibitors; 390,000 compounds, 0.21% hits; AID 504327, 2011; also: potency is read from the fitted curve at half-maximal effect; % is scaled to controls: 0 for no effect and ±100 for the full control effect
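qHTS, 1536-well. 20nM enzyme, pH 7.5 HEPES/EDTA/Tween-20 buffer; 15 min compound preinc., RT. Start: 75uM H3(1-25), 70uM AcCoA, 50uM ThioGlo1. Read Ex340/Em540 at t=0 (autofluorescence flag) and t=20 min.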
JMJD2A Tudor inh: qHTS Assay for Inhibitors of JMJD2A-Tudor Domain; Lysine-specific demethylase 4A (Homo sapiens), O75164; AlphaScreen JMJD2A-Tudor / H3K4me3 peptide binding; Potency, µM (highest dose often 114 µM), inactives show at the highest dose activity change, negative = inhibition, most hits filed as inhibitors; 390,000 compounds, 4.4% hits; AID 504339, 2011; also: potency is read from the fitted curve at half-maximal effect; % is scaled to controls: 0 for no effect and ±100 for the full control effect; nearly all actives have a fitted effect of over 50% in size
BAZ2B block: qHTS Assay for Inhibitors of BAZ2B; Bromodomain adjacent to zinc finger domain protein 2B (Homo sapiens), Q9UIF8; AlphaScreen BAZ2B-H3K14Ac peptide displacement; Potency, µM (series often up to 114 µM), inactives show at the highest dose activity change, negative = inhibition, actives largely listed as inhibitors; 360,000 compounds, 4.4% hits; AID 504333, 2011; also: potency is read from the fitted curve at half-maximal effect; % is scaled to controls: 0 for no effect and ±100 for the full control effect; nearly all actives have a fitted effect of over 60% in size
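Protein-peptide AlphaScreen: BAZ2B 50 nM, b-H3K14Ac 50 nM, 1x PBS pH 7.4 + 0.01% Tween-20. Preincubation 30 min RT; cpd 30 min RT (top 110 uM); beads 20 min RT, light-protected.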
ADP-Glo counter: qHTS for Inhibitors of PI5P4K: ADP-Glo counter assay; shares compounds with PI5P4Ka inh; ADP-Glo detection counter-screen, luciferase luminescence, no enzyme; Potency, µM (titrated, usually from 76.9 µM), for the others: at the highest dose activity change, negative = inhibition, hits mostly inhibitors; 1,100 tested, under 10 active; AID 743285, 2014
Starred values were filed as active, the others as inactive; ? = inconclusive; nt = no result shown; [ ] = remark or other dose. Sampled rows, rich in hits. Any-hit rate of the full collection: about 7%. Unless noted, calls follow the shape of the dose curve; as a rule, active = well fitted curve in the direction sought with a large enough effect; inconclusive = small, poorly fitted or top-dose-only effect, or another doubt; inactive = no such curve, though single readings can be large; an effect the other way counts as inactive or inconclusive.

SMILES | PI5P4Ka inh | PLK1 PBD inh | HP1b binding inh | KAT2A inh | JMJD2A Tudor inh | BAZ2B block | ADP-Glo counter
COc1cccc(N2CCN(C(=O)c3ccc(CS(=O)c4ccccc4C)o3)CC2)c1 (centres undefined) | 0 | ? | -12%[57 µM] | -23% | ? | -23% | -8%
CC(OC(=O)C1CCCC1)C(=O)Nc1ccc(S(N)(=O)=O)cc1 (centres undefined) | 1 | 3% | 27% | -14% | 2% | -6% | nt
C=Cn1cc(CNC[C@H]2O[C@@H](n3cnc4c(=O)[nH]c(N)nc43)[C@H](O)[C@@H]2O)c(C)n1 | 1 | 0% | nt | nt | nt | nt | nt
COc1ccc(CN2C(=NC(=O)C3CCCCC3)SC3CS(=O)(=O)CC32)cc1 (centres undefined) | -8 | -15% | 22% | -4% | -6% | -13% | nt
CCCCc1c(C)nc2ccc(Br)cc2c1SCCC#N | nt | nt | nt | -6% | nt | 19% | nt
O=C(Cc1cccs1)NCCc1csc(-c2ccccc2)n1 | -60* | -10% | -15% | -14% | -36% | ? | 1%
CCN(c1cccc(C)c1)S(=O)(=O)c1ccc2[nH]cc(C(=O)NCCCOC)c(=O)c2c1 | nt | nt | 15% | -18% | -6% | 1% | nt
CCc1ccc(C(=O)O)cc1 | -2 | 2% | 21% | -1% | -1% | -4% | nt
O=S1(=O)CC(N2CCSCC2)CN1Cc1cn(Cc2ccc(F)cc2)nn1 (centres undefined) | -28 | -12% | nt | nt | nt | nt | 2%
CCOc1ccccc1NC(=O)COC(=O)CNS(=O)(=O)c1ccc(C)cc1 | -11 | -9% | -4% | 3% | -8% | 13% | nt
COc1ccc(CN2CCC(=O)N([C@H](CO)CC(C)C)CC2)cc1OC | -59* | -2% | 66% | -3% | -3% | 1% | -7%
CC1(C)NC(=O)N(CC(=O)OCC(=O)Nc2c(Br)cc([N+](=O)[O-])cc2Br)C1=O | 2 | 2% | 29% | nt | 1% | nt | nt
COC(=O)c1c[nH]c(=O)c2ccccc12 | -56* | 15µM* | -17% | -1% | ? | 3% | -7%
O=C(CSC1=NCCS1)NCc1ccco1 | -54* | 3µM* | -12% | 2% | 18µM* | 6% | 1%
NC(=O)c1c(NC(=O)C2CC=CCC2C(=O)O)sc2c1CCCCC2 (centres undefined) | -53* | 27µM* | ? | -23% | 56µM* | ? | -3%
O=C(Cn1cncn1)NCc1ccccc1Br | -62* | -6% | 26% | -23% | -1% | -2% | -2%
CCCn1c(SCC(=O)N2c3ccccc3Sc3ccccc32)nc2c1c(=O)n(C)c(=O)n2C | -3 | -12% | 5% | 1% | -23% | 1% | -9%
CCOc1ccc(NC(=O)CN(C)C(=O)c2cc3c(s2)CCC3)cc1OCC | -80* | -26% | nt | nt | nt | nt | -5%
Cc1cccc2c(C(=O)N3CCN(C(=O)c4ccco4)CC3)cc(-c3cccc(Br)c3)nc12 | -53* | ? | -21% | -3% | -32% | ? | 7%
COc1ccccc1N(CC(=O)N1CCC(C(N)=O)CC1)S(=O)(=O)c1ccccc1 | -75* | -9% | -14% | -2% | -22% | 9% | -7%
C/C(=N\NC(=S)NCc1ccccc1)c1ccc2ccccc2c1 | 12 | 2% | -11% | -8% | -38% | ? | nt
CCOc1ccc(CN2CCNC(=O)C2CC(=O)NCCCOc2cccnc2)cc1 (centres undefined) | -1 | ? | 19% | -3% | ? | -16%[57.1 µM] | nt
COc1ccc2c(ccc[n+]2CC(=O)c2ccccc2)c1 | -1 | 6% | 41% | -17% | 8% | -26% | nt
COc1ccc(Nc2ncc(C(=O)Nc3cc(Cl)c(OC)cc3OC)c3ccccc23)cc1 | nt | nt | 5% | -27% | -10% | -4% | nt
O=C(NCc1ccc2c(c1)OCO2)C(=O)Nc1cc2c3c(c1)CC(=O)N3CCC2 | -13 | -13% | 2% | -10% | -21% | -9% | nt
SMILES | PI5P4Ka inh | PLK1 PBD inh | HP1b binding inh | KAT2A inh | JMJD2A Tudor inh | BAZ2B block | ADP-Glo counter
Cc1ccc(S(=O)(=O)CCC(=O)OCc2nnc(-c3ccccc3Br)o2)cc1 | ? | -5% | 35% | -14% | -9% | 2% | nt
COc1ccc2occ(CC(=O)Nc3ccc(S(=O)(=O)Nc4nccc(C)n4)cc3)c2c1 | nt | nt | 15% | -4% | -25% | -8% | nt
C#CCOCCOCCOCCNc1nc(N2CCN(C(=O)C([C@@H](C)O)n3cc([C@@H](N)CCCCN)nn3)CC2)nc(N2CCN(C(=O)[C@H](CCCCN)n3cc([C@@H](N)[C@H](C)CC)nn3)CC2)n1 (some centres undefined) | 1 | -17% | 88% | -1% | ? | nt | nt
CCOc1ccc(-c2ccc(SC)nn2)cc1 | -50* | -2% | 31% | -4% | 7% | -22% | 16µM*
C=C[C@@H]1c2cc(C)ccc2N(S(=O)(=O)c2ccc(C)cc2)[C@H](c2ccc(OC(C)=O)cc2)C1(C#N)C#N | -5 | -7% | 18% | 0% | -30% | 4% | nt
O=C(Nc1nc(-c2ccco2)cs1)c1ccccc1 | -63* | ? | -30% | 0% | ? | 56µM* | -2%
CC(C)Cc1ccc(CN2C(C)C(=O)N(Cc3cn(Cc4ccco4)nn3)CCS2(=O)=O)cc1 (centres undefined) | -64* | ? | nt | nt | nt | nt | -4%
CN(C)S(=O)(=O)N(CC(=O)Nc1ccc(Br)cc1F)c1ccccc1 | nt | nt | 34% | -2% | 12% | 14% | nt
COc1ccc(N2CCN(C(=O)Cc3ccc(S(=O)(=O)N4CCOCC4)s3)CC2)cc1 | -71* | ? | 50µM* | -13% | 45µM* | 40µM* | 2%
COc1cccc(C(=O)Nc2cccc(C(=O)NC3=NN(c4c(Cl)cc(Cl)cc4Cl)C(=O)C3)c2)c1 | -58* | ? | -7% | ? | -21% | 2% | 3%
